Source: PubChem BioAssay
Rows were chosen to be rich in hits. Some 14% of all compounds tested hit in one or more screens of this group.
Pf growth 48h: Primary qHTS for delayed death inhibitors of the malarial parasite plastid, 48 hour incubation; Potency, µM (top dose mostly 28.7 µM), for the others: at the top dose activity change, negative = inhibition, usual class: inhibitors; AID 504832, 2011; 5.9% of 310,000 active; P. falciparum luciferase growth in erythrocytes, 48 h; further: potency means the concentration at half of the fitted maximal effect
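Firefly luciferase activity from engineered P. falciparum reports growth; inhibitors lower the luminescent signal. Cultures contained 2% hematocrit erythrocytes at 0.1% final parasitemia.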
Marburg entry inh: qHTS for inhibitors of binding or entry into cells for Marburg Virus | 1.8% of 300,000 active | Marburg virus pseudotyped entry inhibition, cell reporter | Potency, µM (series often up to 37.8 µM), for inactives: top-dose activity change, negative = inhibition, hits mostly inhibitors; calls by dose curve; tested in HEK293 cells; further: potency means the concentration at half of the fitted maximal effect
HCV inh: qHTS Assay for Inhibitors of Hepatitis C Virus (HCV); Huh7.5.1 HCVcc-Cre infection, luciferase reporter, 44 h; Potency, µM (highest dose often 41.8 µM), for the others: at the top dose activity change, negative = inhibition, most hits filed as inhibitors; AID 651820, 2012; 3.4% of 340,000 active; further: potency means the concentration at half of the fitted maximal effect
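HCVcc-Cre virus at an moi near 0.5 was added right after compound to cells cultured 4 h from seeding (1,000 cells/well). Luciferase activity was determined 44 h later, 15 min after substrate addition at RT.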
HCMV antiviral: qHTS Assay for inhibitors of the human cytomegalovirus (HCMV) | HFF cells, HCMV-luciferase reporter, 72 h; stronger effect = lower value | activity change, negative = inhibition, % at 57.5 µM | 4.5% of 410,000 active | AID 1259415, 2018; in the data active means activity change below about -60%; inconclusive means no clear call, values can overlap the other calls; inactive means above about -39%
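HFF cells seeded 16 h at 37C, treated with compounds, infected with luciferase-reporter HCMV at MOI 1 PFU/cell; luciferase read at 72 h post infection, normalized to buffer-only and Salinomycin controls.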
Lassa entry inh: qHTS for Inhibitors of binding or entry into cells for Lassa Virus; 1.2% of 300,000 active; Potency, µM (doses to about 37.9 µM), for the others: at the highest dose activity change, negative = inhibition, most hits filed as inhibitors; Lassa virus pseudotype entry inhibition, cell reporter; calls by dose curve; tested in HEK293 cells; further: potency means the concentration at half of the fitted maximal effect; nearly all actives have a fitted effect of over 50% in size
Pf growth 96h: Primary qHTS for delayed death inhibitors of the malarial parasite plastid, 96 hour incubation; AID 504834, 2011; P. falciparum luciferase reporter growth, 96 h; 6.9% of 320,000 active; Potency, µM (highest dose often 28.7 µM), without a hit: top-dose activity change, negative = inhibition, usual class: inhibitors; further: potency means the concentration at half of the fitted maximal effect
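Two parasite generations (96 h, 37 C, 5% CO2) of compound exposure in infected erythrocytes (0.05% parasitemia, 2% hematocrit). Luciferase-reporter P. falciparum; decreased luminescence indicates inhibited growth, aimed at apicoplast-acting delayed death.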
Numbers without * were called inactive; [ ] = another dose, or the depositor's remark. Unless noted, the call rests on the fitted dose curve; in most records, active means well fitted inhibition curve with a large enough effect; inconclusive means small, poorly fitted or top-dose-only effect, or another doubt; inactive means no such curve, though single readings can be large or run the other way. On the % scale 0 is the no-effect control and ±100 the full control effect.

How did O=C(Nc1ccccc1-c1nnn(CC(=O)N2CCCc3ccccc32)n1)c1ccc(Cl)cc1 do in these assays?
Pf growth 48h: inconclusive; Marburg entry inh: -4%; HCV inh: 7%; HCMV antiviral: inconclusive; Lassa entry inh: 5%; Pf growth 96h: 12µM*

What do the screens show for `COc1ccc(C(=O)N/C(=C\c2cn(S(=O)(=O)N(C)C)c3ccccc23)C(=O)NCCCn2ccnc2)cc1`?
Pf growth 48h: 12µM*; Marburg entry inh: -12%[46.1 µM]; HCV inh: 7%; HCMV antiviral: inconclusive; Lassa entry inh: inconclusive; Pf growth 96h: 24%

Results for CC(=O)Oc1c(C)cc(O)c2ccccc12 ?
Pf growth 48h: inconclusive; Marburg entry inh: -5%; HCV inh: 10µM*; Pf growth 96h: inconclusive

How did Cc1nc(SCC(=O)Nc2ccccc2C(F)(F)F)c(C#N)c(C)c1CC(=O)c1ccc(Br)cc1 do in these assays?
HCMV antiviral: 39; Pf growth 96h: 15%

What do the screens show for `O=C(NCc1ccccc1)c1onc(CSc2ccccc2)c1C(=O)NCC1CC1`?
Pf growth 48h: inconclusive; HCV inh: 10µM*; HCMV antiviral: -12; Pf growth 96h: inconclusive

What do the screens show for `O=C(CNS(=O)(=O)c1ccccc1)Nc1ccc2c(c1)OCO2`?
Pf growth 48h: 27%; Marburg entry inh: inconclusive; HCV inh: 15%; HCMV antiviral: -24; Lassa entry inh: 14%[46.1 µM]; Pf growth 96h: -2%

Results for O=S(=O)(Nc1cc(Sc2cccc3cccnc23)c(O)c2ccccc12)c1ccccc1 ?
Pf growth 48h: 3.3µM*; Marburg entry inh: inconclusive; HCV inh: inconclusive; HCMV antiviral: -100*; Lassa entry inh: 18µM*; Pf growth 96h: 243%

How did CC(=O)c1cc(C(=O)NC2CCCc3c2cnn3-c2cc(C)cc(C)c2)[nH]n1 (configuration not stated) do in these assays?
Pf growth 48h: -19%; Marburg entry inh: -16%; HCV inh: -15%; HCMV antiviral: 67; Lassa entry inh: -27%; Pf growth 96h: -10%

Results for Cc1cccc(C)c1Nc1c(-c2ccccc2Cl)nc2cnccn12 ?
Marburg entry inh: inconclusive; HCMV antiviral: inconclusive; Lassa entry inh: -16%[46.1 µM]

How did Cc1ccc(SCCN2CCC(C(C)(C)C)CCC2=O)cc1 (configuration not stated) do in these assays?
Pf growth 48h: 94%; HCV inh: -1%; HCMV antiviral: -6; Pf growth 96h: -13%

Results for COc1ccc(C)cc1NC(=O)C(C)N(c1ccc(C)cc1)S(C)(=O)=O (configuration not stated) ?
Pf growth 48h: inconclusive; Marburg entry inh: -3%; HCV inh: -19%; HCMV antiviral: -8; Lassa entry inh: -8%; Pf growth 96h: -8%

Results for O=C(CCC1CCCCC1)NCCN1C2=NC[C@H](Cc3ccccc3)N2C[C@H]1Cc1ccc(O)cc1 ?
Pf growth 48h: inconclusive; HCV inh: 42%[8.37 µM]; HCMV antiviral: 15; Pf growth 96h: 4.7µM*

What do the screens show for `NC(=O)/C(=C/c1ccco1)NC(=O)/C=C/c1ccccc1`?
Pf growth 48h: -3%; Marburg entry inh: 6%; HCV inh: 7%; HCMV antiviral: 17; Lassa entry inh: 7%; Pf growth 96h: inconclusive

What do the screens show for `Cc1ccccc1Sc1ncnc2onc(C)c12`?
Marburg entry inh: -10%; HCV inh: inconclusive; HCMV antiviral: 57; Lassa entry inh: inconclusive; Pf growth 96h: 8.3µM*

What do the screens show for `CCOC(=O)N1CCC(NC(=O)c2cnn(-c3ccc(F)cc3F)c2C2CCN(C(=O)OC(C)(C)C)CC2)CC1`?
HCMV antiviral: active; Lassa entry inh: inconclusive

What do the screens show for `COc1ccc(NC(=O)CSc2nc3ccccc3n2-c2ccccc2)c([N+](=O)[O-])c1`?
Pf growth 48h: inconclusive; Marburg entry inh: 12µM*; HCV inh: inconclusive; HCMV antiviral: -3; Lassa entry inh: inconclusive; Pf growth 96h: 0%

How did Cc1cc(S(=O)(=O)N2CCOCC2)c(C)s1 do in these assays?
Pf growth 48h: 30%; HCV inh: inconclusive; HCMV antiviral: -5; Pf growth 96h: inconclusive

Results for O=C(CCc1ccccc1)NNC(=O)c1ccccc1C(=O)O ?
Pf growth 48h: 3%; Marburg entry inh: -2%; HCV inh: 27%; HCMV antiviral: 38; Lassa entry inh: 4.6µM*; Pf growth 96h: 41%

Results for COc1cc2c(cc1OC)C(=O)N1[C@H]3c4ccccc4OC[C@@H]3[C@H](c3ccccc3)[C@]1(C)C(=O)N2 ?
Pf growth 48h: inconclusive; HCV inh: inconclusive; HCMV antiviral: -28; Pf growth 96h: inconclusive

Results for Cn1c(=O)c2c(nc(NCCO)n2CCCc2ccccc2)n(C)c1=O ?
Pf growth 48h: -11%; HCV inh: 16µM*; HCMV antiviral: -3; Pf growth 96h: inconclusive

What do the screens show for `CCc1c(O)cc2n(c1=O)-c1ccc(Cl)cc1C2(C)C`?
Pf growth 48h: 12µM*; Marburg entry inh: -25%; HCV inh: 3%; HCMV antiviral: -19; Lassa entry inh: -6%; Pf growth 96h: -27%

What do the screens show for `Cc1ccc(C(=O)N2CCN(C34CC5CC(CC(C5)C3)C4)CC2)o1`?
Pf growth 48h: 20%; HCV inh: 4%; HCMV antiviral: -82*; Pf growth 96h: inconclusive

How did CN(C)S(=O)(=O)c1ccc(N2CCCC2)c(C(=O)N2CCN(S(=O)(=O)c3cccc(F)c3)CC2)c1 do in these assays?
Pf growth 48h: 10µM*; Marburg entry inh: -26%[46.1 µM]; HCV inh: inconclusive; HCMV antiviral: -9; Lassa entry inh: inconclusive; Pf growth 96h: -28%

What do the screens show for `NNC(=O)c1nc2ccccc2s1`?
HCMV antiviral: 28

How did COc1ccc(N2CCN(c3oc(Cc4ccccc4)nc3C#N)CC2)cc1 do in these assays?
Pf growth 48h: inconclusive; Marburg entry inh: inconclusive; HCV inh: -27%; HCMV antiviral: -34; Lassa entry inh: 5.2µM*; Pf growth 96h: -6%

What do the screens show for `Cc1ccc2sc(-c3ccc(NC(=O)CCN4C(=O)c5ccccc5C4=O)cc3)nc2c1`?
Pf growth 48h: 137%; Marburg entry inh: 1%; HCV inh: 1%; HCMV antiviral: -26; Pf growth 96h: 9.3µM*
